Bioassay records: PubChem BioAssay, National Center for Advancing Translational Sciences (NCATS)
Most compounds without a hit are left out; they make up all but 21% or so of the library.
Pf growth 96h: P. falciparum growth inhibition at 96 hour, primary screen for plastid delayed-death inhibitors. P. falciparum luciferase reporter growth, 96 h. Potency, µM (titrated, usually from 28.7 µM), actives largely listed as inhibitors. 320,000 compounds, 6.9% hits
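Readout is luminescence from an integrated firefly luciferase in P. falciparum. Red cells, 2% hematocrit and 0.05% parasitemia final, were cultured with compound through two parasite generations (96 hours) at 37 C, 5% CO2.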
Sm TGR inh: S. mansoni TGR enzyme inhibition | Q962Y6 | purified TGR, DTNB reduction, TNB absorbance 405 nm | AID 485364 | 360,000 compounds, 3% hits | Potency, µM (doses to about 114 µM), hits mostly inhibitors; further: nearly all actives have a fitted effect of over 60% in size
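Kinetic colorimetric format: TGR-catalysed, NADPH-driven DTNB reduction monitored via TNB absorbance. Enzyme dispensed at 20 nM; compound exposure 15 min at room temperature before reaction start.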
Cycloheximide cs: counter-screen hit for Shiga toxin inhibitors, cycloheximide. cell reporter, cycloheximide protein synthesis inhibition counterscreen. max response, %. 300,000 compounds, 12% hits; in the data active means max response mostly above about 13%, no sharp cut-off; inactive means mostly below about 14%; further: read at 38.3 µM for the half of the compounds with a filed dose
Pf growth 48h: inhibits P. falciparum growth in the first generation, 48 h; 310,000 compounds, 5.9% hits; Potency, µM (doses to about 28.7 µM), hits mostly inhibitors; P. falciparum luciferase growth in erythrocytes, 48 h
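In quantitative HTS format, infected erythrocytes bearing luciferase-reporter parasites were treated for a single generation at 37 C. Luminescence after adding detection reagent served as the growth measure.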
NS1 inh: blocks influenza NS1 protein function | Potency, µM (doses to about 46.1 µM) | 270,000 compounds, 0.4% hits | AID 2326; calls by dose curve; further: actives are rising curves; nearly all actives have a fitted effect of over 50% in size
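A cell-based growth assay was used: compounds that relieve NS1-induced slow growth of budding yeast raise OD600. Assay medium was yeast nitrogen base with ammonium sulphate and -URA supplement, pH 6.0, with 2% galactose.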
Shiga toxin inh: Shiga toxin inhibition; Vero cells, Shiga toxin protein synthesis inhibition reporter; inhibition, % at 38.7 µM; 290,000 compounds, 9.2% hits; in the data active means inhibition mostly above about 28%, no sharp cut-off; inactive means mostly below about 43%
Hits are given with their value; n = inactive; u = inconclusive; x = not tested or not shown; [ ] = dose if it differs, or a comment. Unless noted, the call rests on the fitted dose curve; in most records, active means well fitted curve in the direction sought with a large enough effect; inconclusive means small, poorly fitted or top-dose-only effect, or another doubt; inactive means no such curve, though single readings can be large; an effect the other way counts as inactive or inconclusive.

SMILES | Pf growth 96h | Sm TGR inh | Cycloheximide cs | Pf growth 48h | NS1 inh | Shiga toxin inh
CN(C)CCNc1ccccn1 | x | x | x | x | n | x
COC(=O)c1ccc(NC(=O)Nc2ccc3c(c2)OCO3)cc1 | u | n | 49.9 | n | n | 87.0
O=C(NCCCN1CCN(c2ccccc2F)CC1)c1nnc(Cc2ccc(Cl)cc2Cl)o1 | x | n | x | x | x | x
COCCn1c(C)cc(C(=O)CSc2n[nH]c(N)n2)c1C | n | n | 13.4 | n | n | n
Cc1ccc(C(=O)NCCCc2ccccc2)c(Cl)c1 | n | n | 37 | n | n | x
CCCCN1CC(=O)N2[C@H]3c4ccc(OC)cc4OC[C@@H]3[C@H](c3ccccc3)[C@]2(C)C1=O | 7.4µM | n | x | 2.1µM | x | x
CCOC(=O)CCCNC(=O)CCNC(=O)c1ccc(OCC(C)C)cc1 | n | n | n | n | n | n
S=c1nc(-c2ccccc2)oc2c1CCCC2 | n | n | 59.6 | n | n | 94.6
CCNC(=O)C1Cc2ccccc2CN1S(=O)(=O)c1ccc(F)cc1 (centres undefined) | n | n | n | 0.83µM | n | n
Nc1nc(COC(=O)C2CCN(C(=O)c3ccc(Cl)cc3)CC2)nc(Nc2ccccc2)n1 | u | n | x | u | x | x
Cc1ccc(/C(N)=N/OC(=O)c2cc(-c3ccccc3)nc3ccccc23)cc1 | n | n | n | n | n | n
CCCN(CCC)C(=O)Cn1c(=O)n(-c2ccc(Cl)c(Cl)c2)c(=O)c2c(C)c(C(=O)N(C)C)sc21 | x | n | x | x | x | x
O=C1C2C3C=CC(CNS(=O)(=O)c4ccccc4[N+](=O)[O-])(O3)C2C(=O)N1c1ccccc1 (centres undefined) | u | 3.2µM | n | u | x | n
CCOC(=O)c1c(C)[nH]c(C(=O)COC(=O)c2ccc(O)cc2)c1C | u | n | 22.4 | u | n | 54.1
COC(=O)c1[nH]c2ccc(Br)cc2c1NC(=O)CN1CCCc2ccccc21 | 10µM | n | n | u | n | n
CCNC(=S)Nc1nc2c(cc1C(=O)OCC)CCCC2 | n | n | n | n | u | n
CC(C)CN(C(=O)COC(=O)c1nc(Cl)ccc1Cl)C1CCS(=O)(=O)C1 (centres undefined) | n | n | n | n | x | n
Cc1cc(C)n(CC(O)COc2cccc(OCC(O)Cn3nc(C)cc3C)c2)n1 (centres undefined) | n | n | n | n | n | n
COc1cc(C)ccc1OCc1cc(C(=O)N2CCCCCCC2)no1 | u | n | 51 | u | n | 92
COc1ccccc1OCCNC(=O)c1cccc(S(=O)(=O)N2CCN(Cc3ccccc3)CC2)c1 | n | n | x | u | x | x
CC(C)(C)CN1CCN(CCCc2ccccc2)C(CCO)C1 (centres undefined) | u | n | n | u | n | x
COc1ccc(CNC(=O)CN(c2cccc([N+](=O)[O-])c2)S(C)(=O)=O)cc1 | n | x | n | n | n | n
Cc1cccc(C(=O)N2CCN(c3ccc([N+](=O)[O-])c(NCc4ccco4)c3)CC2)c1 | 11.7µM | n | n | u | n | n
O=C(NCC(c1ccco1)N1CCc2ccccc2C1)C(=O)Nc1cc(F)ccc1F (centres undefined) | u | n | x | u | x | x
COc1ccc(-c2cc(C(=O)NNC(=O)c3csc(N4CCOCC4)n3)c3ccccc3n2)cc1OC | 13µM | n | x | u | x | x
Cc1nc2c3cnn(-c4ccccc4)c3ncn2n1 | u | n | 21.2 | u | n | 34.3
Clc1ccc(OCc2cn3ccccc3n2)c2ncccc12 | n | n | 37 | n | n | 90
CC(=O)N1c2ccccc2C(=O)C1N1CCN(c2cccc(C(F)(F)F)c2)CC1 (centres undefined) | x | n | x | x | x | x
